# Experimental data published in PubChem BioAssay.
# Active and inactive are the calls of the source.
# Assays:
# [1] = E. coli DRC41 culture turbidity changes, primary screen, E. coli filamentation inducer project, strain DRC41, OD650, 48 h (AID 1152);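 note: E. coli MC1000 strain DRC41 lacking acrAB efflux pump and sulA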; settings: E. coli DRC41 (acrAB sulA), higher = more signal, called active from +8 up or from −8 down
# [2] = small-molecule binders of probe aLefty1, primary screen, biochemical, small-molecule microarray, 635/667 nm fluorescence (AID 1153); settings: higher = more signal;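 note: score merges spot fluorescence with signal-to-noise ratio from the scanned slide images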
# [3] = PSAC antagonists in infected red cells, primary screen, cell-based, P. falciparum Indochina, OD700, 1 h (AID 1154); settings: P. falciparum Indochina infected RBC osmotic lysis, higher = more signal, called active from +8 up or from −8 down
# [4] = PSAC antagonists in infected red cells, primary screen, cell-based, P. falciparum Indochina, OD700, 2 h (AID 1155);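 note: lysis reports solute entry through the parasite surface anion channel PSAC; channel blockers reduce lysis of infected cells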; settings: P. falciparum Indochina infected erythrocytes, osmotic lysis OD700; higher = more signal, called active from +8 up or from −8 down
# [5] = osmotic lysis modulators in infected erythrocytes, primary screen, PSAC antagonist project, cell-based, P. falciparum Indochina, OD700, 3 h (AID 1156); settings: higher = more signal, called active from +8 up or from −8 down
# [6] = PSAC antagonists in infected red cells, primary screen, cell-based, P. falciparum Indochina, OD700, 18 h (AID 1157); settings: P. falciparum Indochina infected erythrocytes, osmotic lysis OD700, 18 h; higher = more signal, called active from +8 up or from −8 down
# [7] = modulators of S6 phosphorylation in cells, primary screen, cell-based, A549, cytoblot, luminescence, serum-stimulated (AID 1158); settings: A549 phospho-S6 cytoblot, 5 h, higher = more signal;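 note: serum-stimulated A549 lung adenocarcinoma cells; signal is phosphorylated S6 detected by cytoblot immunostaining with HRP secondary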
# [8] = biological target: NADPH oxidase 2 (Homo sapiens) (UniProt P04839); test: NOX2-dependent H2O2 signal modulators, primary screen, NOX inhibitor project, cell-based, HEK293-NOX2, PMA-stimulated, Amplex Red fluorescence (AID 1159); settings: 45 min, higher = more signal, called active from +8 up or from −8 down; note: test concentration not given here
# [9] = biological target: NADPH oxidase 4 (Homo sapiens) (UniProt Q9NPH5); test: NOX4-dependent H2O2 signal modulators, primary screen, NOX inhibitor project, cell-based, HEK293-NOX4, tetracycline-induced, Amplex Red fluorescence (AID 1160); settings: 45 min, higher = more signal, called active from +8 up or from −8 down
# [10] = biological target: NADPH oxidase 5 (Homo sapiens) (UniProt Q96PH1); test: NOX5-dependent H2O2 signal modulators, primary screen, NOX inhibitor project, cell-based, HEK293-NOX5, Amplex Red fluorescence (AID 1161); settings: HEK293-NOX5, ionomycin, 45 min, higher = more signal
# [11] = A549 cell viability effects, profiling panel, calcein-AM fluorescence, 48 h, basal (AID 1162); settings: higher = more signal; note: test concentration not given here
# [12] = adipocyte viability effects, profiling panel, cell-based, 3T3-L1 adipocytes, calcein-AM fluorescence, 48 h, basal (AID 1163); settings: 3T3-L1 adipocytes viability, higher = more signal; note: test concentration not given here
# [13] = HepG2 cell viability effects, profiling panel, calcein-AM fluorescence, 48 h, basal (AID 1164); settings: higher = more signal; note: test concentration not given here
# [14] = MM1S cell viability effects, profiling panel, calcein-AM fluorescence, 48 h, basal (AID 1165); settings: higher = more signal;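 note: viability of MM1S multiple myeloma cells under basal unstimulated conditions; test concentration not given here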
# [15] = basal RPMI8226 viability, no added stimulus, profiling panel, cell-based, calcein-AM fluorescence, 48 h, PK04 Diversity Set (AID 1166); settings: RPMI8226 myeloma viability, higher = more signal;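 note: cells grown under basal conditions without added stimulus; test concentration not given here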
# [16] = basal HepG2 mitochondrial membrane potential changes, profiling panel, cell-based, JC-1 fluorescence, 24 h, 100 nL compound (AID 1167); settings: higher = more signal; note: test concentration not given here
# [17] = basal 3T3-L1 adipocyte mitochondrial potential changes, profiling panel, cell-based, JC-1 fluorescence, 3T3-L1 adipocytes, 24 h, 100 nL compound (AID 1168); settings: JC-1 mitochondrial fluorescence, higher = more signal, called active from +8 up or from −8 down; note: test concentration not given here
# [18] = basal RPMI8226 mitochondrial membrane potential changes, profiling panel, cell-based, JC-1 fluorescence, 24 h, 100 nL compound (AID 1169); settings: RPMI8226 myeloma, JC-1 mitochondrial potential fluorescence, higher = more signal; note: test concentration not given here
# [19] = basal MM1S mitochondrial membrane potential changes, profiling panel, cell-based, JC-1 fluorescence, 24 h, 100 nL compound (AID 1170); settings: higher = more signal; note: test concentration not given here
# [20] = A549 lung cancer cell viability effects, profiling panel, resazurin fluorescence, 24 h, PK04 Diversity Set (AID 1171); settings: higher = more signal, called active from +8 up or from −8 down; note: test concentration not given here
# NADPH oxidase 2 (Homo sapiens), sequence (P04839 whole entry, looked up): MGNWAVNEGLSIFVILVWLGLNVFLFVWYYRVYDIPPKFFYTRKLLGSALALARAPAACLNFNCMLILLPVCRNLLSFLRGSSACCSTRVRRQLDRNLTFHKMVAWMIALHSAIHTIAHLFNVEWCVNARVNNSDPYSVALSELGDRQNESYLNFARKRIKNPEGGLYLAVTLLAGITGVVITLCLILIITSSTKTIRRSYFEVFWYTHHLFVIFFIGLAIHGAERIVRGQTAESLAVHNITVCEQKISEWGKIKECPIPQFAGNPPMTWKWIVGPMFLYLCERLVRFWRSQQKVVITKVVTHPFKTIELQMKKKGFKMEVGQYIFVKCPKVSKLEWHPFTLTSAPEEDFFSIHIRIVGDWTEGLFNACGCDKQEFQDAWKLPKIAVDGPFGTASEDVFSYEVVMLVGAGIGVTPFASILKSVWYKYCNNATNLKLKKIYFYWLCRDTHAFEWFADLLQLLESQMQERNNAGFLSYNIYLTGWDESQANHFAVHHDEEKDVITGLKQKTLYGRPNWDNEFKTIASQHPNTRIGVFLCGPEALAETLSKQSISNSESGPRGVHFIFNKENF
# NADPH oxidase 4 (Homo sapiens), sequence (Q9NPH5 whole entry, looked up): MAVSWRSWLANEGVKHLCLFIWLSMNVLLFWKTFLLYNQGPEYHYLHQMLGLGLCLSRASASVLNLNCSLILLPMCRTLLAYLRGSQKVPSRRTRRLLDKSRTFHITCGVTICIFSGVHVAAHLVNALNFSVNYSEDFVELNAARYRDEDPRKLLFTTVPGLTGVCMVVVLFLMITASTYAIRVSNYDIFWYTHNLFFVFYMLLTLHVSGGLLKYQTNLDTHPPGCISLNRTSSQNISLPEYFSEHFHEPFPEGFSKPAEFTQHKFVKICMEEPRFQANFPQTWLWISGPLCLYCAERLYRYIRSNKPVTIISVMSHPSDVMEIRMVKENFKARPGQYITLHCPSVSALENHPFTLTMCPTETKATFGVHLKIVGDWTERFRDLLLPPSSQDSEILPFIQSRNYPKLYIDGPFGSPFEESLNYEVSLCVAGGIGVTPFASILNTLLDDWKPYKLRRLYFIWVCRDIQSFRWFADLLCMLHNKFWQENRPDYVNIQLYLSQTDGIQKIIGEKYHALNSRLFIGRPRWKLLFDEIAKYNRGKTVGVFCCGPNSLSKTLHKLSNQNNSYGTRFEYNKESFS
# NADPH oxidase 5 (Homo sapiens), sequence (Q96PH1 whole entry, looked up): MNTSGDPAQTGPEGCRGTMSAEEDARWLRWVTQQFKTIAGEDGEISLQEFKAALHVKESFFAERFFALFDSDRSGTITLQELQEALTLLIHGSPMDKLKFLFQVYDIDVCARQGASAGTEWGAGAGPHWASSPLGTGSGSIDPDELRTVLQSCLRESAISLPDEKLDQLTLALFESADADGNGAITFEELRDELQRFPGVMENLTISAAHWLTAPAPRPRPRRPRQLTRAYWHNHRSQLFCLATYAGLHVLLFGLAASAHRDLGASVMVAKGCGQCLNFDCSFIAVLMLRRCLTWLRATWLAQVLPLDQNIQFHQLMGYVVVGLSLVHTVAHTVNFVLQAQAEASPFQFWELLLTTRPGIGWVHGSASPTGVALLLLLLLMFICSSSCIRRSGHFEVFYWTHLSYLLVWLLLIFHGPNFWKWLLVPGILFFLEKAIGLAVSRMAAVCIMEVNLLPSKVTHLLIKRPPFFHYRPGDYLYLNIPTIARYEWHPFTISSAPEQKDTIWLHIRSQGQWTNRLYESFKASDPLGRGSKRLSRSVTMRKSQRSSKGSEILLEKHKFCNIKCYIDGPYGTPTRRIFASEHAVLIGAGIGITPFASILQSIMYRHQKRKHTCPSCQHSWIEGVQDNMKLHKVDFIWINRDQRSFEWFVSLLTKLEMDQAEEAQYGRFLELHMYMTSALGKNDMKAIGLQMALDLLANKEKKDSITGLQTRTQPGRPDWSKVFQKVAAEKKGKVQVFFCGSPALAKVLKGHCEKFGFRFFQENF
Structure (SMILES),z-score [1],composite z-score [2],z-score [3],z-score [4],z-score [5],z-score [6],z-score [7],z-score [8],z-score [9],z-score [10],z-score [11],z-score [12],z-score [13],z-score [14],z-score [15],z-score [16],z-score [17],z-score [18],z-score [19],z-score [20]
CCCCC=C[C@@H](NC(=O)Oc1cccc(C(F)(F)F)c1)c1ccccc1,-2.63 (inactive),1.29,2.41 (inactive),0.278 (inactive),0.247 (inactive),-1.17 (inactive),1.31,-3.82 (inactive),-3.48 (inactive),-2.98,-1.12,0.26,-0.568,-1.8,-3.36,-1.63,-0.585 (inactive),-0.799,-1.1,-0.665 (inactive)
O=C1O[C@H](c2ccccc2)[C@H](c2ccccc2)N2[C@H]1[C@@H](C(=O)Nc1nc3ccccc3s1)[C@]1(C(=O)Nc3ccc(C#CC4(O)CCCCCC4)cc31)[C@H]2c1ccc(OCCO)cc1,-0.558 (inactive),0.338,3.28 (inactive),1.58 (inactive),0.501 (inactive),1.67 (inactive),-0.239,0.286 (inactive),0.11 (inactive),-0.0468,-0.128,1.45,-0.318,-1.89,-2,-3.77,-0.727 (inactive),-1.22,-1.41,0.634 (inactive)
C[N+](C)(C)CCCC[C@@H]1NC(=O)[C@@H]2C[C@H](C(=O)NCCCCCN)[C@H](c3cccc(OCCO)c3)N2C1=O,-0.272 (inactive),-0.0412,1.85 (inactive),0.508 (inactive),0.214 (inactive),0.129 (inactive),-0.0726,0.79 (inactive),0.289 (inactive),1.54,1.53,0.698,1.45,0.423,0.16,1.03,-0.117 (inactive),0.0947,-0.198,0.0718 (inactive)
COc1ccc(CCNC(=O)[C@@]2(C)c3ccccc3C(=O)N(Cc3cc(F)cc(C(F)(F)F)c3)[C@H]2c2ccc(CO)cc2)cc1,0.753 (inactive),-0.045,8.08 (active),0.906 (inactive),1.24 (inactive),0.526 (inactive),0.0269,-1.38 (inactive),-1.28 (inactive),-1.5,0.805,0.766,0.41,-1.86,-2.07,0.857,-0.633 (inactive),-0.601,1.08,0.396 (inactive)
COc1ccc(C(=O)Nc2cccc(CN3C(=O)[C@]4(O[C@H](CCO)[C@@H]([Si](C)(C)c5ccc(OC)cc5)[C@@H]4C)c4ccccc43)c2)cc1,-0.172 (inactive),0.0698,2.54 (inactive),1.45 (inactive),0.374 (inactive),1.85 (inactive),-0.59,-6.65 (inactive),-2.74 (inactive),-3.1,-4.13,-0.564,-4.73,-2.78,-4.35,-2.23,-1.37 (inactive),-0.73,-1.96,-6.33 (inactive)
COC(=O)c1c(CC[C@@H](CO)NC(=O)N[C@@H](C)Cn2cc(C3(O)CCCCC3)nn2)oc(C(C)=O)c1C(=O)OC,-0.244 (inactive),-0.0984,5.47 (inactive),-0.319 (inactive),1.01 (inactive),-1.01 (inactive),0.813,-6.12 (inactive),-2.61 (inactive),-2.88,0.0154,0.93,-0.0256,0.0508,-1.82,-0.637,1.17 (inactive),-0.44,0.414,-1.04 (inactive)
COCCOC(=O)N1C(=O)[C@@]2(c3cc(C#CC4=CCCCC4)ccc31)[C@H](C(N)=O)[C@H]1C(=O)O[C@H](c3ccccc3)[C@H](c3ccccc3)N1[C@@H]2c1ccc(OCCO)cc1,0.102 (inactive),-0.273,6.77 (inactive),3.03 (inactive),2.5 (inactive),1.96 (inactive),0.375,1.54 (inactive),1.41 (inactive),1.96,-0.0731,-0.605,0.575,-2.37,-2.99,-2.31,1.22 (inactive),-0.799,-1.82,-2.15 (inactive)
C=C(CCCC)C(=O)CC[C@@H](OC(=O)c1cccnc1)c1ccc(CO)o1,-0.367 (inactive),-0.289,3.22 (inactive),0.449 (inactive),0.873 (inactive),0.258 (inactive),0.264,0.341 (inactive),-0.942 (inactive),-1.04,0.274,0.149,0.909,-0.238,-0.156,-1.35,-0.123 (inactive),0.736,-0.0347,-0.192 (inactive)
C=CCOC(=O)[C@H]1[C@@H]2C(=O)O[C@@H](c3ccccc3)[C@@H](c3ccccc3)N2[C@@H](c2ccc(OCCOC(=O)[C@@H]3C[C@@H]4C(=O)N[C@@H](CCCCN(C)C)C(=O)N4[C@@H]3c3ccc(O)cc3)cc2)[C@]12C(=O)Nc1ccc(I)cc12,-0.785 (inactive),-0.15,-0.117 (inactive),1.39 (inactive),5.33 (inactive),0.448 (inactive),-0.724,1.41 (inactive),0.74 (inactive),-0.496,-0.508,-0.523,-0.222,-0.397,-0.449,-1.65,0.832 (inactive),-0.7,-1.6,0.183 (inactive)
C=CC[C@@]1(C(N)=O)N=C(c2ccc(OCCCO)cc2)O[C@@H]1c1ccccc1CN=[N+]=[N-],0.0347 (inactive),0.571,21.5 (active),4.04 (inactive),2 (inactive),-0.413 (inactive),2.43,-0.934 (inactive),0.313 (inactive),-0.802,0.0465,1.69,0.0287,0.204,-0.189,-2.45,-0.337 (inactive),-0.231,-1.79,-0.29 (inactive)
COc1cc(OC)c(C(O)C2C=CC3C(=O)NC(=O)C3N2Nc2ccc(Cl)cc2Cl)cc1Br (stereo not given),-2.02 (inactive),0.689,4.81 (inactive),1.4 (inactive),-0.372 (inactive),1.84 (inactive),-0.924,-0.603 (inactive),-5.17 (inactive),-1.12,-1.52,0.0779,-2.49,-3.42,-3.97,-2.87,-0.82 (inactive),-1.09,-1.27,-2.56 (inactive)
[N-]=[N+]=Nc1ccccc1C[C@]1(C(=O)NCC(O)CO)N=C(c2ccc(OCCCO)cc2)O[C@H]1c1ccccc1N=[N+]=[N-] (stereo not given in full),0.394 (inactive),-0.0295,29.2 (active),29 (active),0.581 (inactive),2.68 (inactive),0.0471,-2.76 (inactive),-0.295 (inactive),-1.67,-1.04,-0.676,-1.12,-2.98,-3.14,-0.162,0.153 (inactive),-1.19,-1.3,-1.19 (inactive)
CCCC=C(CCC)[C@@H](NC(=O)Oc1ccc(F)cc1)c1ccc(C(=O)OC)cc1,-0.755 (inactive),0.221,0.454 (inactive),1.34 (inactive),-1.54 (inactive),1.35 (inactive),0.298,-0.395 (inactive),-1.17 (inactive),-0.592,-1.33,-0.609,0.0049,-1.43,-2.42,6.8,0.261 (inactive),-0.754,-1.44,0.717 (inactive)
Cc1ccc(S[C@]2(C(=O)NC3CC3)CC(=O)N(C3Cc4ccccc4C3)[C@@H]2c2ccc(CO)cc2)cc1,2.26 (inactive),0.0962,0.924 (inactive),-0.578 (inactive),-0.758 (inactive),-0.876 (inactive),0.827,-0.655 (inactive),0.585 (inactive),0.205,3.2,0.785,1.51,0.498,0.244,2.78,0.569 (inactive),0.763,-0.0488,-1.23 (inactive)
C=C(CCCC)C(=O)CC[C@H](OC(C)=O)c1cccc(OCCO)c1,0.648 (inactive),-0.263,5.27 (inactive),-1.77 (inactive),1.57 (inactive),-1.85 (inactive),0.73,-1.94 (inactive),-0.766 (inactive),-2.8,-0.0802,1.62,-0.889,-1.12,-1.18,-0.525,0.906 (inactive),0.139,-0.964,-0.252 (inactive)
CCCC[C@H]1OB(O)C[C@H]2C1=C(COc1ccccc1)C[C@H]1C(=O)N(C)C(=O)[C@H]12,-0.882 (inactive),-0.0989,1.31 (inactive),-0.252 (inactive),-0.761 (inactive),0.232 (inactive),-0.149,-0.405 (inactive),0.509 (inactive),0.224,0.498,0.0271,0.258,-1.46,-0.185,-1.29,0.468 (inactive),0.304,0.35,-0.166 (inactive)
COCCOC(=O)N1C(=O)[C@@]2(c3cc(C#CCCO)ccc31)[C@H](C(=O)Nc1nc3ccccc3s1)[C@H]1C(=O)O[C@H](c3ccccc3)[C@H](c3ccccc3)N1[C@@H]2c1ccc(OCCO)cc1,0.372 (inactive),0.352,4.19 (inactive),1.5 (inactive),0.708 (inactive),1.34 (inactive),-0.548,0.82 (inactive),0.462 (inactive),1.37,-0.324,-0.0713,0.555,-0.315,-0.234,-3.53,0.823 (inactive),-0.371,-1.41,1.24 (inactive)
